Assay results from PubChem BioAssay (NCI).
Compounds without any hit were thinned out: in the full panel of roughly 79,000, 15% have a hit. Cut-off read from the data, not from the text of the source: active = growth inhibition above about 70%; inactive = the rest.

What was measured:
[1] = NCI Yeast Anticancer Drug Screen. Data for the rad50 strain (AID 155);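 note: 0% = growth of vehicle-only cultures of the same strain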; settings: S. cerevisiae rad50 strain growth inhibition; at 50.0 µM; hits give high values
In short: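 Genetically altered yeast (DNA repair pathway); compound treatment; growth inhibition vs vehicle ctrl.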

[2] = NCI Yeast Anticancer Drug Screen. Data for the mec2-1 strain (AID 157); settings: S. cerevisiae mec2-1 strain, at 50.0 µM, hits give high values
In short: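 Yeast mec2-1 mutant treated with compound. Readout: growth inhibition vs vehicle controls.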

[3] = NCI Yeast Anticancer Drug Screen. Data for the sgs1 mgt1 strain (AID 161);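 note: 0% = growth of cultures given vehicle only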; settings: S. cerevisiae sgs1 mgt1 strain, at 50.0 µM, hits give high values
In short: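 Read-out: growth inhibition vs vehicle controls. Cells: mutant yeast strain deficient in DNA damage repair.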

[4] = NCI Yeast Anticancer Drug Screen. Data for the cln2 rad14 strain (AID 165);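 note: 0% = growth equal to vehicle treated cultures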; settings: S. cerevisiae cln2 rad14 strain, at 50.0 µM, hits give high values
In short: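 cln2 rad14 yeast strain; compound exposure; growth inhibition read vs vehicle controls.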

[5] = NCI Yeast Anticancer Drug Screen. Data for the bub3 strain (AID 167); settings: S. cerevisiae bub3 mutant strain, at 50.0 µM, hits give high values
In short: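 Yeast carrying a defined mutation is treated with each compound, and growth is compared with that of vehicle-exposed cells to give inhibition.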

[6] = NCI Yeast Anticancer Drug Screen. Data for the mlh1 rad18 strain (AID 175); settings: S. cerevisiae mlh1 rad18 strain growth inhibition; at 50.0 µM; hits give high values
In short: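 Yeast w/ defined DNA-repair lesions; compound exposure; growth vs vehicle controls → % inhibition.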

Measured: growth inhibition

Cc1ccc(CCCCCOc2ccc(C3=NCCO3)cc2)s1
inactive: [1] -2% | [2] 22.2% | [3] 22.4% | [4] -21% | [5] -3% | [6] -4.9%

Oc1ccccc1C=Nc1ccc2c(ccc3c4ccccc4ccc23)c1
inactive: [1] 51.8% | [2] 39.8% | [3] 28% | [4] -6.65% | [5] 48.1% | [6] 39.8%

Cc1ccc2nc(N(C)C)cc(N(C)C)c2c1
inactive: [1] -7.1% | [2] 6% | [3] 0.2% | [4] -100% | [5] -4.1% | [6] 7.9%

CC[N+](CC)=c1ccc2nc3c(cc(Nc4ccccc4)c4ccccc43)oc-2c1.[Cl][Zn][Cl]
inactive: [1] 18.4% | [2] 1.4% | [3] 22.2% | [4] 20.9% | [5] -0.55% | [6] 15.4%

CNc1ccccc1C(=O)N/N=C/C1CCCCC1
inactive: [1] 0.6% | [2] -2.65% | [3] 16.6% | [4] -6.85% | [5] 9.85% | [6] 8.35%

CN1C(c2ccccc2)NC(=O)C12CCN(CCCC(=O)c1ccccc1)CC2 (stereo unspecified)
inactive: [5] 17.9%

COc1ccc2ccc3c(c2c1)C(=O)C(CC(N)=O)C3 (stereo unspecified)
inactive: [1] 1.75% | [2] 1.2% | [3] -10.7% | [5] -4.1% | [6] 15%

COc1ccccc1NCS(=O)(=O)O
inactive: [1] -7.2% | [2] -2.5% | [3] -5.95% | [5] 11.2% | [6] -8.1%

COc1ccc(/C(C)=N/NC(=O)c2ccncc2)c(OC)c1
inactive: [1] -7.85% | [2] -20.6% | [3] -29.2% | [5] -42.6% | [6] -33.1%

CCCCCCCC(=O)Nc1nnc(SCCCCCCCCCCSc2nnc(NC(=O)CCCCCCC)s2)s1
inactive: [1] -33.5% | [2] -14.9% | [3] -5.55% | [5] -0.5% | [6] -4.45%

CC[n+]1c(COCCOc2ccccc2)sc2cc3c(cc21)OCO3
inactive: [1] -23.4% | [2] -11.4% | [3] -0.35% | [5] 2.55% | [6] -18.1%

N#Cc1sc2c(c1OC(=O)c1ccc(C(F)(F)F)cc1)c(=O)n(-c1ccccc1)c(=S)n2-c1ccccc1
inactive: [1] -11.9% | [2] 0.9% | [3] 1.05% | [5] -6.2% | [6] 3.05%

NC(=O)c1csc(C2OC3COP(=O)(O)OC3C2O)n1 (stereo unspecified)
inactive: [1] -21.1% | [2] -26.2% | [3] -38.6% | [5] -29.1% | [6] -28.9%

Cc1cc(C)c(C(=O)c2ccccc2C)c(C)c1
inactive: [1] 21.3% | [2] -1% | [3] -0.35% | [5] 11.3% | [6] 15.7%

CC(=O)N1CN2C(=O)CCC2c2cc(C)ccc21 (stereo unspecified)
inactive: [1] 10.1% | [2] 14.9% | [3] -2.65% | [4] 7.8% | [6] -57.4%

CCOC(=O)C1Cc2c([nH]c(=O)[nH]c2=O)OC1c1ccc(OC)cc1 (stereo unspecified)
inactive: [1] 26.4% | [2] 7.1% | [3] 6.3% | [5] 27.1% | [6] 8.5%

O=C1C(c2ccccc2)=C(c2ccccc2)C(c2ccc(Sc3ccc(C4=C(c5ccccc5)C(=O)C(c5ccccc5)=C4c4ccccc4)cc3)cc2)=C1c1ccccc1
inactive: [1] 12.9% | [2] 22.6% | [3] 30.6% | [5] -1.2% | [6] 24.2%

CC1=NN(C(=O)CC(=O)Nc2cccc(Cl)c2)C(=O)C1N=Nc1ccc(C(=O)O)cc1 (stereo unspecified)
inactive: [1] -3.25% | [2] 1.35% | [3] 6.1% | [5] -3.2% | [6] 6.55%

CCCC1(c2ccccc2)OCC(CO)O1 (stereo unspecified)
inactive: [1] 15% | [2] 9.35% | [3] -17.4% | [5] 4.1% | [6] 4.25%

CCOC(=O)C(C(=O)OCC)C(C)(C)C
inactive: [1] -96.7% | [2] -18.3% | [3] -28.2% | [5] -3.85% | [6] -9.2%

COc1ccc(CNc2cc(OC)c(OC)c(OC)c2)cc1
inactive: [1] -49.1% | [2] -36.7% | [3] -9.55% | [5] -20.4% | [6] -33.1%

O=C(O)c1cscc1Cc1ccccc1
inactive: [1] 0.9% | [2] -2.25% | [3] -1.7% | [5] -20.8% | [6] 5.45%

O=C(Nc1ccc(Cl)cc1)OCC#CCOC(=O)Nc1ccc(Cl)cc1
inactive: [1] 5.8% | [2] -2.75% | [3] -6.3% | [5] -0.35% | [6] 2.1%

CC1OC(C)(c2ccc(Cl)cc2)OCC1(C)C (stereo unspecified)
inactive: [1] -2.45% | [2] -1.15% | [3] 2.5% | [5] 17.8% | [6] 16.9%

O=C1c2c(nc3ccccc3c2-c2ccccc2)CN1Nc1ccccn1
inactive: [1] -2.5% | [2] -4.1% | [3] 6.8% | [5] -5.7% | [6] -33.9%

COC(=O)C1=NC(=S)N=C(C(=O)OC)C1(C)C(=O)c1ccccc1
inactive: [1] 4.3% | [2] -6.95% | [3] -12.4% | [5] 3.75% | [6] 18.4%

COc1cc2c(cc1OC)-c1cc3cc(OC)c(OC)cc3c(C)[n+]1CC2 (tested in a mixture with another compound)
inactive: [1] 6.25% | [2] 0% | [3] 11.9% | [5] 11.4% | [6] -66.8%

N#CCCN(CCC#N)c1ccc(/C=C2\N=C(c3cc([N+](=O)[O-])ccc3Cl)OC2=O)cc1
inactive: [1] -8.15% | [2] 13.9% | [3] -16.4% | [5] 4.85% | [6] -7.15%

Cc1cc(N)ccc1N=Nc1cc(S(=O)(=O)O)c2cccc(S(=O)(=O)O)c2c1
inactive: [1] -4.4% | [2] 22.1% | [3] -2.65% | [5] 8.85% | [6] -4.55%

O=C(c1ccccc1)[n+]1ccc2ccccc2c1
inactive: [1] -19.1% | [2] -21.2% | [3] -4.35% | [5] -6.25% | [6] -13.1%

COc1ccc(/C=N/N2CN(C(C)C(=O)O)B(N(CCO)CCO)N=C2N)cc1OC (stereo unspecified)
inactive: [1] 15.2% | [2] 5.3% | [3] 7.55% | [5] 7.65% | [6] 20.9%

CCNc1nnc(-c2nsc3ccccc23)s1
inactive: [1] -12.7% | [2] -36.1% | [3] -10.1% | [5] -27.5% | [6] -18.9%

Cc1ccc(C)c(C2NC(=O)c3ccccc3N2)c1 (stereo unspecified)
inactive: [1] -15.8% | [2] -9.25% | [3] -44.8% | [5] -52.2% | [6] -19.8%

CCCOC(=O)c1ccccc1Cl
inactive: [1] 31.1% | [2] 22.5% | [3] 23.1% | [5] 11.6% | [6] 24.1%

CC(C)(C)c1ccc(S(=O)(=O)/C=C/c2ccccc2)cc1
inactive: [1] -2.4% | [2] 35% | [3] -9.3% | [5] 4.1% | [6] 6.3%

Cc1ccc(NC(=O)c2cc3cc(N=Nc4ccc(Br)cc4)ccc3oc2=O)cc1
inactive: [1] 16% | [2] 28.1% | [3] 12.4% | [5] 3.05% | [6] 15.8%

O=P1(c2ccccc2)OCC2=C(c3ccccc3)CC2=C1c1ccccc1 (stereo unspecified)
inactive: [1] 16.1% | [2] 12.2% | [3] 4.7% | [5] -2.05% | [6] 19.9%

CN(C)CCN1N=Nc2cccc3cccc1c23
inactive: [1] 43.3% | [2] 18.2% | [3] 10.9% | [5] 30.6% | [6] 39.4%

CCC1(C)C(=O)NC(=O)N1C(C)=O (stereo unspecified)
inactive: [1] -5.1% | [2] -21.4% | [3] -3.85% | [5] -12.3% | [6] -7.55%

CC1(C)CC(=O)N(Nc2ccccc2)C1=O
inactive: [1] -8.55% | [2] -7.6% | [3] -8.8% | [5] -12.7% | [6] -13.7%

CCOC(=O)c1cn(CC)c2cc3c(cc2c1=O)SCS3
inactive: [1] -37.3% | [2] -18.9% | [3] -16.6% | [5] 19.4% | [6] 41%

COc1ccc(CC(=O)c2c(OC)c3c(c4c2OC(C)(C)CC4)OC(C)(C)CC3)cc1OC
inactive: [1] 21.1% | [2] -14.8% | [3] 8.1% | [5] 33.9% | [6] 34.4%

O=C(O)C(CO)(c1ccccc1)c1ccccc1
inactive: [1] -3.2% | [2] -3.9% | [3] -8.25% | [5] -1.55% | [6] -0.15%

COc1cc(C(Nc2ccccn2)c2cc3c(cc2O)OCO3)cc(OC)c1O (stereo unspecified)
inactive: [1] 28.2% | [2] 46.5% | [3] 39.3% | [5] 15.7% | [6] 24.2%

O=C1OC(c2cccc(Cl)c2)=N/C1=C\c1ccccc1
inactive: [1] 13.9% | [2] 2.85% | [3] 13.5% | [5] 10.9% | [6] -5.05%
